Test results taken from ChEMBL document CHEMBL3988442, “University of Dundee, Small-Polar-MMV Screening Library” (2021).
About 1,000 (1.4%) of roughly 69,000 compounds showed an effect of 50% or more. What follows is part of a selection rich in strong results, with near analogues and random picks from the rest.

Test system: Leishmania donovani
Experiment: Leishmania intramacrophage assay
Type: functional, organism-based
Design: scale not given: in the data most compounds retested in dose-response had high values

Compound: CN1C(=O)CCCC12CCCN(Cc1cccs1)C2.O=C(O)C(F)(F)F (stereo not given)
- Percent Effect (30.3 µM, […]): 13.27%

Compound: OC(COCc1ccccc1F)CN1CCC(Cn2cccn2)CC1 (stereo not given)
- Percent Effect (30.3 µM, […]): 8.392%

Compound: Cc1ccc(CN2C[C@@H]3CN(C(=O)c4cccn4C)C[C@@H]3C2)cc1.O=C(O)C(F)(F)F
- Percent Effect (30.3 µM, […]): -2.2%

Compound: COc1ccccc1N1CCC(NCc2c(C)noc2C)C1 (stereo not given)
- Percent Effect (30.3 µM, […]): 7.918%

Compound: Cc1noc(C)c1CNc1c(N2CCCC2)cccc1N1CCCC1
- Percent Effect (30.3 µM, […]): 97.2%

Compound: Cc1noc(CNc2c(N3CCCC3)cccc2N2CCCC2)n1
- Percent Effect (30.3 µM, […]): 45.54%

Compound: Cc1cc(CN2CCC(N(C)Cc3noc(C4CC4)n3)C2)on1 (stereo not given)
- Percent Effect (30 µM): 11.66%

Compound: O=C(c1ccncc1)N1CCCn2c(CN3CCCCC3)nnc2C1
- Percent Effect (30 µM, 30.03 µM): -1.304%

Compound: CN1CC(c2cc(O)nc(NCc3ccccc3Cl)n2)CC1=O (stereo not given)
- Percent Effect (30.3 µM, […]): 7.659%

Compound: CCN1CCCC(O)(c2nc(C)c(CCOc3ccccc3F)s2)CC1 (stereo not given)
- Percent Effect (30.3 µM, […]): 7.204%

Compound: CCN1CCCC(O)(c2nc(C)c(CCOc3ccccc3Cl)s2)CC1 (stereo not given)
- Percent Effect (30.3 µM, […]): 29.58%

Compound: Cc1ncc(C(=O)NCCOc2ccccc2F)c(C)n1
- Percent Effect (30.3 µM, […]): 48.08%

Compound: Cc1nc(C2(O)CCCNCC2)sc1CCOc1ccccc1Cl.Cl (stereo not given)
- Percent Effect (30.3 µM, […]): 22.61%

Compound: Cc1nc(C2(O)CCCNCC2)sc1CCOc1ccccc1F.Cl (stereo not given)
- Percent Effect (30.3 µM, […]): 57.78%

Compound: CC/N=c1/c(NC(=O)C2CC2)c(O)oc2ccccc12
- Percent Effect (30.3 µM, […]): -64.73%

Compound: CNC(=O)C(C)(C)CNC(=O)Nc1ccc(C)cn1
- Percent Effect (30.3 µM, […]): -4.041%

Compound: CN1CCC(N2CCC(C(=O)N(C)C)CC2)CC1.O=C(O)C(F)(F)F.O=C(O)C(F)(F)F
- Percent Effect (30.3 µM, […]): 15.52%

Compound: Cc1cc(C(=O)NCc2ccnc(N3CCN(C)CC3)c2)no1
- Percent Effect (30 µM): 35.55%

Compound: COc1cc(-c2nccn2C(C)CCn2cccn2)cc2c1OCO2 (stereo not given)
- Percent Effect (30.3 µM, […]): 30.8%

Compound: COCCCn1ccnc1-c1cnc(OC)nc1
- Percent Effect (30 µM, 30.03 µM): 27.45%

Compound: COc1ncc(-c2nccn2C(C)CCn2cccn2)cn1 (stereo not given)
- Percent Effect (30.3 µM, […]): 51.46%

Compound: CCOCCNC(=O)c1cccnc1Sc1cc(OC)ccc1OC
- Percent Effect (30.3 µM, […]): 14.43%

Compound: CC(NC1CCN(CCS(C)(=O)=O)CC1)c1ccc(Cl)cc1 (stereo not given)
- Percent Effect (30 µM, 30.03 µM): 14.89%

Compound: CC(NCC1CCN(CCO)CC1)c1ccc(F)c(Cl)c1 (stereo not given)
- Percent Effect (30.3 µM, […]): 55.27%

Compound: OCCN1CCN(CC(O)c2ccc(C(F)(F)F)cc2)CC1 (stereo not given)
- Percent Effect (30.3 µM, […]): 28.06%

Compound: COC1CCN(CCNC(=O)NC(C)c2cccc(Cl)c2)CC1 (stereo not given)
- Percent Effect (30.3 µM, […]): 6.711%

Compound: Cc1ccc(CNC(=O)CNCC2CCN(CCO)CC2)s1
- Percent Effect (30.3 µM, […]): 12.94%

Compound: CC(NCC1CCN(CCO)CC1)c1ccc(C(F)(F)F)cc1 (stereo not given)
- Percent Effect (30.3 µM, […]): 77.37%

Compound: CC(NCC1CCN(CCO)CC1)c1ccc(OC(F)(F)F)cc1 (stereo not given)
- Percent Effect (30.3 µM, […]): 36.61%

Compound: CC(NCC1CCN(CCO)CC1)c1cccc(Cl)c1 (stereo not given)
- Percent Effect (30.3 µM, […]): 73.65%

Compound: CC(NCC1CCN(CCO)CC1)c1ccc(Cl)cc1 (stereo not given)
- Percent Effect (30.3 µM, […]): 77.33%

Compound: CN(CC1CCN(CCO)CC1)CC(O)c1ccc(F)c(F)c1 (stereo not given)
- Percent Effect (30.3 µM, […]): 32.26%

Compound: COc1ccc(CNCC2CCN(CCO)CC2)cc1F
- Percent Effect (30.3 µM, […]): 13.13%

Compound: CC(NCC1CCN(CCO)CC1)c1cccnc1 (stereo not given)
- Percent Effect (30.3 µM, […]): 10.64%

Compound: O=C(O)C(F)(F)F.O=S(=O)(C1CC1)N1CCOCC2(CCN(c3ccccn3)C2)C1 (stereo not given)
- Percent Effect (30 µM, 30.03 µM): -13.08%

Compound: CC(C)N(C)Cc1nnn2c1CN(Cc1cccnc1)CCC2.O=C(O)C(F)(F)F.O=C(O)C(F)(F)F.O=C(O)C(F)(F)F
- Percent Effect (30.3 µM, […]): -19.03%

Compound: FC(F)(F)c1cc(C2CCNCC2)nc(-c2ccsc2)n1
- Percent Effect (30.3 µM, […]): 3.687%

Compound: CN(Cc1ccccc1)S(=O)(=O)N1C[C@H](C2CC2)[C@@H](N)C1
- Percent Effect (30.3 µM, […]): 11.31%

Compound: Cc1nc(CN(C)C2CCN(CCc3ccc4c(c3)CCO4)C2)no1 (stereo not given)
- Percent Effect (30 µM): 14.02%

Compound: Cc1noc(CN(C)CC2CCN(CCO)CC2)n1
- Percent Effect (30.3 µM, […]): 19.09%

Compound: COc1ccc(CCN2CCCC(Cn3nc(C)nc3C)C2)cc1 (stereo not given)
- Percent Effect (30 µM, 30.03 µM): 18.76%

Compound: Cc1nc(CN(C)C2CCN(CCc3cnn(C)c3)C2)no1 (stereo not given)
- Percent Effect (30 µM): 5.885%

Compound: CCc1nc(CN(C)C2CCN(CCc3ccncc3)C2)no1 (stereo not given)
- Percent Effect (30.3 µM, […]): 23.01%

Compound: Cc1nc(C)n(CC2CCCN(CCc3ccccc3)C2)n1 (stereo not given)
- Percent Effect (30 µM): 25.36%

Compound: O=C(CCOc1ccccc1)NS(=O)(=O)Cc1ccccc1
- Percent Effect (30.3 µM, […]): 8.588%

Compound: CCO[C@H]1CC[C@H]2[C@H]1OCCN2C(=O)CC1=CCCCC1
- Percent Effect (30.3 µM, […]): 2.273%

Compound: Cn1cnc(S(=O)(=O)N2CCCC2)c1Cl
- Percent Effect (30 µM, 30.03 µM): 14.79%

Compound: O=C(NCCc1cccc(F)c1)c1nc2c(s1)CCCN2C(=O)C1CC1
- Percent Effect (30.3 µM, […]): 44.4%

Compound: CCN(Cc1ccoc1)C(C(N)=O)c1cccc(Br)c1 (stereo not given)
- Percent Effect (30.3 µM, […]): 23.25%

Compound: CN(c1ncc(S(N)(=O)=O)s1)C1CCC1
- Percent Effect (30.3 µM, […]): 27.02%

Compound: CN(c1ncc(S(N)(=O)=O)s1)C1CCc2ccccc21 (stereo not given)
- Percent Effect (30.3 µM, […]): 21.68%

Compound: CN(c1ncc(S(N)(=O)=O)s1)C1CCc2ccccc2C1 (stereo not given)
- Percent Effect (30.3 µM, […]): 53.12%

Compound: O=C(NC1CCC1)C1=NOC2(CCN(Cc3ccccc3)C2)C1 (stereo not given)
- Percent Effect (30.3 µM, […]): 18.41%

Compound: CNC(=O)CN1CCOCC2(C1)CN(C(=O)CC(C)C)CCO2.O=C(O)C(F)(F)F (stereo not given)
- Percent Effect (30.3 µM, […]): 52.6%

Compound: CCCC(=O)N1CCOC2(COCCN(CC(=O)NC)C2)C1.O=C(O)C(F)(F)F (stereo not given)
- Percent Effect (30.3 µM, […]): -9.456%

Compound: CNC(=O)CN1CCOCC2(C1)CN(C(=O)C(C)C)CCO2.O=C(O)C(F)(F)F (stereo not given)
- Percent Effect (30.3 µM, […]): -36.06%

Compound: NCCc1n[nH]c(=O)n1-c1cccc2ccccc12
- Percent Effect (30.3 µM, […]): -1.188%

Compound: COc1ccc2nnc(CCCC(=O)NCc3ccccc3)n2n1
- Percent Effect (30.3 µM, […]): -8.358%

Compound: COc1ccc2nnc(CCCC(=O)NCc3ccccc3OC)n2n1
- Percent Effect (30.3 µM, […]): -10.21%

Compound: COc1ccc2nnc(CCCC(=O)NCc3ccccc3F)n2n1
- Percent Effect (30.3 µM, […]): 59.63%

Compound: Cn1nccc1CNC(=O)CCn1nc(C(F)(F)F)cc1C1CC1
- Percent Effect (30.3 µM, […]): -48.51%

Compound: CC(=O)Nc1cc(C2CC2)nn1-c1nc(C)c(C)c(=O)[nH]1
- Percent Effect (30.3 µM, […]): -16.88%

Compound: CC(C)c1cc(=O)[nH]c(C(C)(C)N)n1.Cl
- Percent Effect (30.3 µM, […]): -1.615%

Compound: Cc1cc(=O)[nH]c(-n2nc(-c3cccs3)cc2N)n1
- Percent Effect (30.3 µM, […]): -7.901%

Compound: CCc1c(C)nc(-n2nc(C3CC3)cc2NC(C)=O)[nH]c1=O
- Percent Effect (30.3 µM, […]): 18.69%

Compound: CCCc1cc(=O)[nH]c(-c2cccc(CN3CCCCCC3)c2)n1
- Percent Effect (30.3 µM, […]): -12.61%

Compound: CCCc1cc(=O)[nH]c(-n2nc(-c3cccs3)cc2N)n1
- Percent Effect (30.3 µM, […]): -5.205%

Compound: Cc1nc(-n2nc(C3CC3)cc2NC(=O)C(C)C)[nH]c(=O)c1C
- Percent Effect (30.3 µM, […]): 15.32%

Compound: Cc1cc(=O)[nH]c(-n2nc(C3CC3)cc2N)n1
- Percent Effect (30.3 µM, […]): 77.1%

Compound: Cc1cc(=O)[nH]c(-n2nc(-c3ccccc3)cc2N)n1
- Percent Effect (30.3 µM, […]): 15.58%
